Experimental data taken from PubChem BioAssay (EPA / NIEHS).
Records with an inconclusive call do not appear. Calls of active or inactive are those of the source. The calls were made as follows: active = hit-call score of the fitted dose curve at least 0.9, where 1 is the maximum; inconclusive = response in the unintended direction; inactive = score below 0.9.

What was measured:
[1] = TOX21_p53_BLA_p2_viability: Viability Assessment in the Tox21 HCT-116 p53 Agonism Beta-lactamase Assay, Phase 2 (AID 2283591);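 also: actives lower the ATP signal meaning cytotoxicity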
How it was run: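 HCT116 p53-bla cells, 4000/well, dosed after 5 h plating (217-fold dilution of DMSO stocks) and incubated 16 h at 37C. Viability taken as cellular ATP by CellTiter-Glo luminescence after 30 min RT; signal loss marks cytotoxicity.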

[2] = biological target: Cellular tumor antigen p53 (Homo sapiens) (UniProt P04637); test: TOX21_p53_BLA_p2_ratio: Tox21 HCT-116 p53 Agonism Beta-lactamase Assay, Ratio, Phase 2 (AID 2283592)
Cellular tumor antigen p53 (Homo sapiens), sequence (P04637 whole entry, looked up): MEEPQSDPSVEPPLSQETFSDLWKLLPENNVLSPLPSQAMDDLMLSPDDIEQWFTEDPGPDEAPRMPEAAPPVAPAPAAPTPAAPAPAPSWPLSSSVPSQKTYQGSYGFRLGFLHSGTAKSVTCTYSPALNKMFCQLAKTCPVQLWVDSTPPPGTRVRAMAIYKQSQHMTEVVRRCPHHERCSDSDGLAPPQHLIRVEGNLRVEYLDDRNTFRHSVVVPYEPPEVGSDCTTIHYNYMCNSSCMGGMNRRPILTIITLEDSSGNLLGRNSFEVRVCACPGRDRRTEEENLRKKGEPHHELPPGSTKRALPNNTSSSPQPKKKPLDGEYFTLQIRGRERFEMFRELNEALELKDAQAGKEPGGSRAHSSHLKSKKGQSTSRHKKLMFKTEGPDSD
How it was run: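 An inducible beta-lactamase reporter in HCT116 cells signals p53 pathway activation. After 16 h chemical exposure at 37C, cells load CCF4-AM substrate for 2 h at room temperature; activity is the cleaved/uncleaved emission ratio relative to DMSO.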

[3] = TOX21_p53_BLA_p3_viability: Viability Assessment in the Tox21 HCT-116 p53 Agonism Beta-lactamase Assay, Phase 3 (AID 2283593);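 also: cells exposed to compound for 16 h before reading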
How it was run: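 HCT116 cells, 4000/well, dosed 5 h after plating by pin transfer (217-fold dilution from DMSO stock) and incubated 16 h at 37C, 5% CO2. Viability read as ATP luminescence with CellTiter-Glo after 30 min at room temperature.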

[4] = biological target: Cellular tumor antigen p53 (Homo sapiens) (UniProt P04637); test: TOX21_p53_BLA_p3_ratio: Tox21 HCT-116 p53 Agonism Beta-lactamase Assay, Ratio, Phase 3 (AID 2283596)
How it was run: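 HCT116 p53-bla cells (4000/well) given compound in DMSO (217-fold dilution) after 5 h, incubated 16 h at 37C. CCF4-AM substrate 2 h at room temperature; 460/530 nm emission ratio, gain fitted against DMSO.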

[5] = TOX21_p53_BLA_p4_viability: Viability Assessment in the Tox21 HCT-116 p53 Agonism Beta-lactamase Assay, Phase 4 (AID 2283597);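 also: hits lower the luminescence signal meaning cytotoxicity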
How it was run: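 Compound exposure of HCT116 cells lasts 16 h at 37C, 5% CO2, with DMSO stocks diluted 217-fold. Cellular ATP is then quantified by CellTiter-Glo luminescence after 30 min at room temperature.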

[6] = TOX21_p53_BLA_p5_viability: Viability Assessment in the Tox21 HCT-116 p53 Agonism Beta-lactamase Assay, Phase 5 (AID 2283600)
How it was run: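 Counter-readout for cytotoxicity: ATP-dependent luminescence from CellTiter-Glo, read in the beta-lactamase wells after 30 min at RT, following a 16 h compound exposure at 37C.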

[7] = biological target: Cellular tumor antigen p53 (Homo sapiens) (UniProt P04637); test: TOX21_p53_BLA_p4_ratio: Tox21 HCT-116 p53 Agonism Beta-lactamase Assay, Ratio, Phase 4 (AID 2283601)
How it was run: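 HCT-116 p53 beta-lactamase reporter cells (4000/well) preincubated 5 h, then compound (217-fold dilution of DMSO stock) for 16 h at 37C. CCF4-AM substrate added 2 h at room temperature; 460/530 nm emission ratio fitted upward versus DMSO.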

[8] = ACEA_ER_AUC_viability: ACEA Biosciences xCELLigence Real-Time Cell Analysis on Estrogen Receptor Agonism for Viability (AID 2283782);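 also: continuous compound exposure with impedance area under curve over 80 h; hit means loss of impedance signal meaning reduced cell growth or viability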
How it was run: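 T47D cells preconditioned in phenol red-free RPMI with charcoal-stripped FBS, then dosed with 8-point 1:4 series from 100 uM (up to 0.5% DMSO). Impedance monitored up to ~80 h; area-under-curve loss versus DMSO taken as viability.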

Measured: outcome

CC1(C)CC(N)CC(C)(C)N1
inactive: all assays above
